# Data published in the supplement of paper PMC5919970.
# Structures can show the parent of a compound that is named as a salt. Whole data set: some 2,000 compounds, median “fractional viability relative to vehicle” near 0.92, cut for the lowest 2% near 0.11. This is one part of a sample in which the lowest values are shown more often than they occur.
# Tested on: TYKNU
# Assay: fractional viability relative to vehicle; TYKNU is a high-grade serous ovarian cancer line; higher = less growth inhibition
# Settings: 72 h, genotype: OPA1 knockout (sgOPA1 #2)
# Outline: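 TYKNU control cells or lentiCRISPRv2 knockout derivatives were plated at 500 cells per well in duplicate into drug-stamped 384-well plates holding a ~2100-compound library at 2 or 10 μM. Culture was in RPMI 1640 with 10% FBS at 37 °C in 5% CO2, with 72 h of drug treatment. Viability was measured by Cell Titer Glo luminescence, and the averaged duplicate treatment wells were normalised to duplicate control wells at the same plate position.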
SMILES,fractional viability (2uM),fractional viability (10uM)
CN1CCC(CNc2ccc3ncc(-c4cccc(OC(F)(F)F)c4)n3n2)CC1 [SGI-1776 free base],0.888,0.107
C=CC(=O)Nc1cccc(Nc2nc(Nc3ccc(N4CCN(C(C)=O)CC4)cc3OC)ncc2C(F)(F)F)c1,0.781,0.431
CNC1CCC(N(Cc2cccc(-c3ccncc3)c2)C(=O)c2sc3ccccc3c2Cl)CC1 (stereo unspecified) [Smoothened Agonist (SAG) HCl],0.918,0.259
Cc1ccc(S(=O)(=O)/C=C/C#N)cc1,0.121,0.09
C=CC(=O)Nc1ccc2ncnc(Nc3ccc(OCc4cccc(F)c4)c(Cl)c3)c2c1,0.742,0.0667
O=C(Nc1ccccc1-c1cn2c(CN3CCNCC3)csc2n1)c1cnc2ccccc2n1,1.19,0.0331
C[C@H](NC(=O)CCc1nc2ccccc2c(=O)[nH]1)c1ccccc1,0.861,0.876
Nc1cccc2c1C(=O)N(C1CCC(=O)NC1=O)C2=O (stereo unspecified) [Pomalidomide],1.18,1.05
CN(C)C(=S)NN=C(c1ccccn1)c1ccccn1,0.572,0.755
Cc1nc2c(O)cccc2c(=O)[nH]1,0.925,0.903
CC[C@H]1OC(=O)[C@H](C)[C@@H](O[C@H]2C[C@@](C)(OC)[C@@H](O)[C@H](C)O2)[C@H](C)[C@@H](O[C@@H]2O[C@H](C)C[C@H](N(C)C)[C@H]2O)[C@](C)(O)C[C@@H](C)C(=O)[C@H](C)[C@H]2OC(=O)O[C@@]21C [Erythromycin Cyclocarbonate],0.834,0.883
CC(C)Nc1cc(-c2c[nH]c(C(=O)N[C@H](CO)c3cccc(Cl)c3)c2)c(Cl)cn1,0.453,0.36
c1nc2c(NC3CCCCC3)nc(Nc3ccc(N4CCOCC4)cc3)nc2[nH]1 [Reversine],0.571,0.342
Cc1cncc(CN2CCC(=C3c4ccc(Cl)cc4CCc4cccnc43)CC2)c1 [Rupatadine Fumarate],1.06,0.915
O=C(O)C(Cc1c[nH]c2ccccc12)N1C(=O)c2ccccc2C1=O (stereo unspecified),0.905,0.771
COc1cc(O)c(CC=C(C)C)c(O)c1C(=O)/C=C/c1ccc(O)cc1 [Xanthohumol],0.841,0.772
Cc1cc(C)cc(C(=O)NOCCCCCC(=O)NO)c1,0.355,0.188
CC(C)C[C@H](NC(=O)[C@H](CCc1ccccc1)NC(=O)CN1CCOCC1)C(=O)N[C@@H](Cc1ccccc1)C(=O)N[C@@H](CC(C)C)C(=O)[C@@]1(C)CO1 [Carfilzomib (PR-171)],0.0962,0.146
Cc1c(C(=O)NN2CCCCC2)nn(-c2ccc(Cl)cc2Cl)c1-c1ccc(I)cc1,0.982,0.754
COc1ccc(CCNCc2ccc(OCc3ccc(Cl)nc3)c(OC)c2)cc1OC,1.04,0.914
O=C(c1ccc(Nc2nccc(-c3cc4ccccc4s3)n2)cc1)N1CCC(N2CCCC2)CC1 [IKK-16 (IKK Inhibitor VII)],0.74,0.0971
O=[N+]([O-])c1cn2c(n1)OC[C@@H](OCc1ccc(OC(F)(F)F)cc1)C2,1.15,1.66
Cc1cc(/N=N/c2ccc(S(=O)(=O)Nc3ccccn3)cc2)c(N)cc1O,0.89,0.64
O=C(O)CCCCC(CCSCc1ccccc1)SCc1ccccc1 (stereo unspecified),1.23,0.919
COc1ccc(-c2cnc3c(-c4cccc5ncccc45)cnn3c2)cc1,1.15,1.2

SMILES,fractional viability (2uM),fractional viability (10uM)
C[C@H](NC(=O)/C(C#N)=C/c1cccc(Br)n1)c1ccccc1,0.867,0.0926
COc1ccc([C@H]2CNC(=O)C2)cc1OC1CCCC1 [S- (+)-Rolipram],1.2,1.04
C=CC[N+]1([C@H]2C[C@H]3[C@@H]4CC[C@H]5C[C@H](O)[C@@H](N6CCOCC6)C[C@]5(C)[C@H]4CC[C@]3(C)[C@H]2OC(C)=O)CCCC1 [Rocuronium Bromide],1.16,1.11
CC(C)C[C@@H]1NC(=O)[C@@H](C(C)C)NC(=O)[C@@H]2CCCN2C(=O)[C@@H](CC(=O)O)NC(=O)[C@@H](Cc2c[nH]c3ccccc23)NC1=O,0.722,0.866
"CC[C@H](CO)Nc1nc(NCc2ccccc2)c2ncn(C(C)C)c2n1 [Roscovitine (Seliciclib,CYC202)]",1.14,0.913
CN1CCN(C2CCN(C(=O)Nc3cc(Oc4ccc(NC(=O)C5(C(=O)Nc6ccc(F)cc6)CC5)c(F)c4)ccn3)CC2)CC1 [Golvatinib (E7050)],0.92,0.485
CCCCC(F)(F)[C@@]1(O)CC[C@H]2[C@@H](CC(=O)[C@@H]2CCCCCCC(=O)O)O1 [Lubiprostone],0.935,1.03
Nc1cccc(S(=O)(=O)N2CCCN(S(=O)(=O)c3ccc4c(c3)OCCO4)CC2)c1,0.783,0.849
Cc1ccc(-c2c(-c3nn(C)c4ncnc(N5CC[C@H](N6CCCCC6)C5)c34)cnn2C)cc1,0.983,1.09
NC(=O)c1noc([C@H](CCCC2CCCCC2)CC(=O)NO)n1,1.1,0.853
C=C1C(=O)O[C@H]2[C@H]1CC/C(C)=C/CC[C@@]1(C)O[C@@H]21 [(-)-Parthenolide],0.557,0.0743
C[C@H](CCC(=O)NCCS(=O)(=O)O)[C@H]1CC[C@H]2[C@@H]3[C@@H](O)C[C@@H]4C[C@H](O)CC[C@]4(C)[C@H]3CC[C@]12C [Sodium Tauroursodeoxycholate (TUDC)],0.832,0.834
Cc1cc(C)nc(SCC(=O)Nc2ncc(Cc3cccc4ccccc34)s2)n1,0.904,0.931
CCNC(=O)C#Cc1ccc2c(C(=Nc3ccc(CN(C)C)cc3)c3ccccc3)c(O)[nH]c2c1,0.276,0.0913
Nc1ccc(-c2ccc3ncc4ccc(=O)n(-c5cccc(C(F)(F)F)c5)c4c3c2)cn1 [Torin 2],0.36,0.363
NC(=O)N/N=C/c1ccc([N+](=O)[O-])o1 [Nitrofural],1.55,1.47
Cc1cccc(-c2[nH]c(C(C)(C)C)nc2-c2ccc3nccnc3c2)n1,1.28,1.26
O=C(c1cncc(Br)c1)N1CCC(N2CCCC2)CC1,0.797,0.838
O=C1[C@H](Cc2ccc(O)cc2)N2C(=O)CCN(C(=O)NCc3ccccc3)[C@H]2CN1Cc1cccc2ccccc12,0.962,0.449
CN1CCN(C(=O)c2cc3cc(Cl)ccc3[nH]2)CC1,1.08,1.08
O=C(Cc1cccc(OC(F)(F)F)c1)Nc1ccc(CCCCc2nnc(NC(=O)Cc3ccccn3)s2)nn1,0.25,0.2
CC(C)C[C@H](NC(=O)CNC(=O)c1cc(Cl)ccc1Cl)B1OC(=O)C(CC(=O)O)(CC(=O)O)O1,0.335,0.299
CN(C)CCOc1ccc(-c2nc(-c3ccncc3)c(-c3ccc4c(c3)CC/C4=N\O)[nH]2)cc1,0.833,0.0595
C[C@@]1(c2cc(-c3cncnc3)c(F)cc2F)CCSC(N)=N1,1.12,0.948
"CCCS(=O)(=O)Nc1ccc(F)c(C(=O)c2c[nH]c3ncc(-c4ccc(Cl)cc4)cc23)c1F [Vemurafenib (PLX4032, RG7204)]",1.13,1

SMILES,fractional viability (2uM),fractional viability (10uM)
c1cc(-c2cnn3cc(-c4ccc(N5CCNCC5)cc4)cnc23)c2cccnc2c1,0.104,0.0761
CC(=O)Nc1cccc2c1c(Sc1ccc(Cl)cc1)c(C)n2CC(=O)O,0.976,0.913
O=C1NCCCc2c1oc1ccc(O)cc21,1.1,1.15
O=C(O)C1=C[C@@H](O)[C@@H](O)[C@H](O)C1 [Shikimic Acid],1.04,0.875
COc1cc2nc(N3CCN(C(=O)C4COc5ccccc5O4)CC3)nc(N)c2cc1OC (stereo unspecified) [Doxazosin Mesylate],1.1,1.22
CC(C)c1nc(N(C)S(C)(=O)=O)nc(-c2ccc(F)cc2)c1/C=C/[C@@H](O)C[C@@H](O)CC(=O)O [Rosuvastatin Calcium],1.06,1.07
NC(CO)(CO)CO [Trometamol],0.883,0.842
CCOC(=O)N[C@@H]1CC[C@@H]2[C@@H](C1)C[C@H]1C(=O)O[C@H](C)[C@H]1[C@H]2/C=C/c1ccc(-c2cccc(F)c2)cn1 [Vorapaxar],0.913,1.06
CCC[C@H](NC(=O)/C(C#N)=C/c1cccc(Br)n1)c1ccccc1 [Degrasyn (WP1130)],0.343,0.0765
O=C(c1cc(Cc2n[nH]c(=O)c3ccccc23)ccc1F)N1CCN(C(=O)C2CC2)CC1,1.03,0.936
COc1cc(-c2ncn(/C=C\C(=O)OC(C)C)n2)cc(C(F)(F)F)c1,0.22,0.259
Cc1ccc(C(=O)Nc2ccc(CN3CCN(C)CC3)c(C(F)(F)F)c2)cc1C#Cc1cnc2[nH]ncc2c1,0.589,0.115
CS(=O)(=O)N1CCN(Cc2cc3nc(-c4cccc5[nH]ncc45)nc(N4CCOCC4)c3s2)CC1,0.824,0.658
Cc1ccc(S(=O)(=O)c2ccc([N+](=O)[O-])o2)cc1,0.0667,0.0291
CC[C@@]1(O)C(=O)OCc2c1cc1n(c2=O)Cc2cc3cc(O)ccc3nc2-1 [(S)-10-Hydroxycamptothecin],0.179,0.157
O=C(c1ccc(C(=O)N2CCC(N3CCCC3)CC2)c(Nc2ccccc2)c1)N1CCC(N2CCCC2)CC1,0.924,0.857
Oc1ccc(-c2nc(-c3ccc(F)cc3)c(-c3ccncc3)[nH]2)cc1,1.48,1.09
N#Cc1ccc(-c2c(-c3ncn[nH]3)sc(N3CCOCC3)c2C#N)c(F)c1,0.737,0.572
Cc1c(CN2CCN(C(=O)[C@H](C)O)CC2)sc2c(N3CCOCC3)nc(-c3cnc(N)nc3)nc12,0.392,0.376
CCN1CCN(Cc2ccc(C(=O)Nc3ccc(C)c(Oc4ccc5c(c4)CC(=O)N5)c3)cc2C(F)(F)F)CC1,0.782,0.462
CC1(C)CC[C@]2(NC(=O)C(C)(F)F)CC[C@]3(C)[C@H](C(=O)C=C4[C@@]5(C)C=C(C#N)C(=O)C(C)(C)[C@@H]5CC[C@]43C)[C@@H]2C1 [Omaveloxolone (RTA-408)],0.166,0.0407
Cc1cc(Cn2cnc3c2CC(C(=O)O)N(C(=O)C(c2ccccc2)c2ccccc2)C3)ccc1N(C)C (stereo unspecified),0.986,0.95
COc1cc(Nc2c(C#N)cnc3cc(OCCCN4CCN(C)CC4)c(OC)cc23)c(Cl)cc1Cl [Bosutinib (SKI-606)],0.995,0.284
